Compound activity (PubChem BioAssay)
VACV mCherry inh: inhibitors of vaccinia virus infection (mCherry reporter signal); Vaccinia virus mCherry reporter infection, fluorescence; Potency, µM (series often up to 36.5 µM), for inactives: at the top dose activity change, negative = inhibition, actives largely listed as inhibitors; hit rate 0.63% among 310,000; AID 720579; calls by dose curve; tested in A549 cells; note: nearly all actives have a fitted effect of over 35% in size
HCV inh: blocks hepatitis C virus. Huh7.5.1 HCVcc-Cre infection, luciferase reporter, 44 h. Potency, µM (highest dose often 41.8 µM), for the others: top-dose activity change, negative = inhibition, actives largely listed as inhibitors. hit rate 3.4% among 340,000. AID 651820; active = well fitted inhibition curve with a large enough effect; inconclusive = small, poorly fitted or top-dose-only effect, or another doubt; inactive = no such curve, though single readings can be large or run the other way
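Luciferase read-out (15 sec integration) after a 15 min room-temperature substrate step quantifies HCVcc-Cre infection. Cells, 1,000 per well, had compound added 4 h post-plating, then virus at ~0.5 moi, and were cultured 44 h.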
Vaccinia Venus: vaccinia inhibition (Venus reporter); Vaccinia virus Venus reporter expression, fluorescence; Potency, µM (top dose mostly 36.5 µM), without a hit: at the top dose activity change, negative = inhibition, usual class: inhibitors; AID 720580; hit rate 0.46% among 330,000; calls by dose curve; tested in A549 cells; note: nearly all actives have a fitted effect of over 30% in size
Numbers without * were called inactive; i = inactive; ? = inconclusive; / = no result given; [ ] = dose if it differs, or a comment. In the library only some 3.3% were active in any assay of this set; here they are far more common. % is set by controls: 0 for no effect and ±100 for the full control effect; potency is the fitted concentration of half-maximal effect.

SMILES | VACV mCherry inh | HCV inh | Vaccinia Venus
CCc1ccccc1N1CC(C(=O)Nc2cc(S(=O)(=O)N3CCCC3)ccc2Cl)CC1=O (stereo not drawn) | -1.9% | 11.2µM* | -3.3%
Cc1oc(-c2ccccc2NC(=O)c2cccnc2)nc1CNC(=O)C1CCCCCN1C (stereo not drawn) | i | / | -12.2%
COc1ccc(CC(=O)NCc2nc3cccnc3n2Cc2ccc(F)cc2)cc1OC | -21.1% | / | -15.8%
COc1ccc2cc(C(=O)C3CCCN(Cc4ccccn4)C3)ccc2c1 (stereo not drawn) | -15.8% | -19.7% | -15.2%
COc1ccc(CN2CCCC(C(=O)c3ccccc3SC)C2)cc1O (stereo not drawn) | -13.7% | -6.7% | -8.0%
COCCNC(=O)C1(C)CCN(C(=O)c2cccnc2Oc2ccccc2)C1 (stereo not drawn) | 28.2µM* | / | 31.6µM*
COCCn1c(Br)nc2c1c(=O)n(C)c(=O)n2C | i | 1.2% | -20.0%
COc1ccc(CCNCCN2CCOCC2)cc1 | / | -5.1% | /
CCOc1ccc(-n2nc3ccc(NC(=O)c4ccc5c(c4)OCCO5)cc3n2)cc1 | -12.8% | 6.31µM* | -11.8%
COC(=O)C1=C(C)NC(C)=C([N+](=O)[O-])[C@H]1c1ccccc1C(F)(F)F | 11.4% | / | -13.0%
CCOC(=O)C1=C(C)NC(C)=C(C(=O)OCC)C1c1ccc(OC)c(OC)c1 | i | / | -9.8%
CC(=O)Nc1nc(-c2ccc3c(c2)CC(C)N3C(=O)C2CC2)c(C)s1 (stereo not drawn) | 39.1% | ? | -11.4%
CCc1ccc(/C=C2/SC(N3CCOCC3)=NC2=O)cc1 | i[7.34 µM] | -31.5% | -9.0%[7.34 µM]
COc1cc(CCC(=O)N2CCN(c3ccccc3)CC2)cc(OC)c1OC | -13.1% | -10.2% | -2.5%
Cc1sc2ncnc(NC3CCN(Cc4ccccc4)CC3)c2c1C | ? | 1µM* | ?
CCN(CC)CC#CCC(O)(c1ccccc1)c1ccccc1 | -2.4% | ? | -15.4%
C#CCSc1nsc(SCC#C)c1C#N | -2.0% | 11.2µM* | 0.0%
O=C(/C=C/c1ccccc1)Nc1nc(-c2ccncc2)cs1 | -10.3% | 7.94µM* | -19.0%
CC(=O)Nc1ccc(S(=O)(=O)N2CCN=C2SCc2ccc([N+](=O)[O-])cc2)cc1 | -10.5% | 10µM* | -16.8%
Cc1ccccc1N(C(=O)c1snc(C(N)=O)c1N)C(C)C(=O)NC1CCCCC1 (stereo not drawn) | i | ? | -14.5%
CCc1ccc2c(c1)C1(C(=O)N2)N2CCCC2C(C(=O)c2ccc3ccccc3c2)C12C(=O)Nc1ccccc12 (stereo not drawn) | 28.2µM* | ? | 12.6µM*
Nc1ccc(Cn2ccc3c4c(N)nc(N)nc4ccc32)cc1 | 0.355µM* | ? | ?
COc1ccc(C(C)(C)C)cc1NC(=O)c1ccc[n+]([O-])c1 | i | 1.2% | -1.2%
Cc1ccccc1C(=O)Nc1ccnn1C1CCN(C(C)Cc2ccccc2F)CC1 (stereo not drawn) | / | 10µM* | /
CSCC[C@H](NC(=O)N1CCn2c1nc1ccccc12)C(=O)NCc1ccc(C)cc1 | / | -0.3% | /
SMILES | VACV mCherry inh | HCV inh | Vaccinia Venus
COc1cc2c(cc1OC)C(c1ccc(-c3ccc(Cl)cc3Cl)o1)=NCC2 | ? | 11.2µM* | -29.4%
COc1ccc(S(=O)(=O)N2CCN(C(=O)COc3ccc(C)c(C)c3)CC2)cc1OC | -20.0% | ? | -15.5%
CCn1c2ccccc2c2cc(NC(=O)c3ccc(Br)o3)ccc21 | -18.6% | ? | -5.4%
O=C(NCCCN1CCCCCC1)C(c1ccccc1)C1CCCCC1 (stereo not drawn) | -9.2% | / | -25.4%
O=C(OCc1cccs1)c1ccccc1NS(=O)(=O)c1ccc2c(c1)OCCO2 | i | 8.91µM* | -13.2%
Cc1ccccc1CSc1nc2ccsc2c(=O)n1CCC(C)C | -1.3% | / | -10.0%
Cc1ccccc1C1=CCN(c2ncc(NC(=O)c3ccc(Cl)cc3)cc2C(=O)O)CC1 | 3.2%[7.34 µM] | / | -2.0%[7.34 µM]
COC(=O)c1sccc1NC(=O)CC1C(=O)NCCN1C(=O)c1ccc(C)c(C)c1 (stereo not drawn) | i | -9.4% | 3.0%
COc1cc(-c2nc(C(=O)NC3CCN(Cc4ccccc4)CC3)cc3c2[nH]c2ccccc23)cc(OC)c1OC | ? | ? | -29.7%
O=C(Nc1cc(S(=O)(=O)N2CCCCC2)ccc1O)c1ccccc1NS(=O)(=O)c1ccc(F)cc1 | -7.0% | 18.2% | -3.3%
CC(Sc1ncnc2sccc12)C(=O)Nc1ccc(S(N)(=O)=O)cc1 (stereo not drawn) | 11.2µM* | -22.8% | ?
COc1cc(OC)cc(C(=O)Nc2nc3ccc(S(C)(=O)=O)cc3s2)c1 | -14.4% | -20.7% | -13.8%
Cc1ccccc1Nc1nc(Cl)nc(NC(C)(C)C)n1 | -20.8% | / | -20.1%
O=C(c1ccc2c3c(cccc13)CC2)C1CCCN(Cc2ncc[nH]2)C1 (stereo not drawn) | -17.5% | -21.1% | -13.4%
O=C1CC(NCc2cccs2)C(=O)N1c1ccc(Cl)cc1 (stereo not drawn) | / | 2.7% | -11.5%
